Experimental findings from PubChem BioAssay are described below.

The nature of test [1]: compounds altering viability of human ES cells (AID 493140).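 Also: cells exposed to compounds for four days before counting.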 To be noted: human embryonic stem cell survival screen; stronger effect = higher value.
The nature of test [2]: P. berghei load reduction in hepatocytes – cell-based, HepG2, luciferase luminescence, HepG2 viability, primary screen (AID 624349; in the data active = parasite load remaining mostly below about 12%, no sharp cut-off; inactive = mostly above about 10%;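 also: 100% = mean of DMSO negative control wells on the same plate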). Conditions: P. berghei liver stage in HepG2, luciferase luminescence, concentration not given here; parasite load remaining: stronger effect = lower value; viability: measured here: HepG2 viability without parasites.
For test [3], the target named is 6-phosphogluconate dehydrogenase, decarboxylating (Homo sapiens) (UniProt P52209). The experiment in a line: inhibition of human phosphogluconate dehydrogenase – biochemical, recombinant enzyme, NADPH absorbance, primary screen (AID 1159550;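 active = at least 20% inhibition of 6-phosphogluconate dehydrogenase activity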). To be noted: recombinant 6PGD, NADPH absorbance 341 nm; at 10 µM; stronger effect = higher value.
Test [4] is described as follows: viability loss in pontine glioma line – cell-based, SU-DIPG-XVII, MIPE5.0, CellTiter-Glo, qHTS, dose response (AID 1347060; cut-off not given, nearly all actives have AC50 up to about 26 µM). Conditions: CellTiter-Glo ATP luminescence.
Test [5] is described as follows: viability loss in pontine glioma line – cell-based, SU-DIPG-XIII, MIPE4.0, CellTiter-Glo, qHTS, dose response (AID 1347061; cut-off not given, nearly all actives have AC50 up to about 37 µM;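 also: cells exposed to compound for 48 hours before readout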). Conditions: CellTiter-Glo ATP luminescence.
The nature of test [6]: viability loss in pontine glioma line – cell-based, JHH-DIPG-1, MIPE4.0, CellTiter-Glo, qHTS, dose response (AID 1347062; cut-off not given, nearly all actives have AC50 up to about 27 µM). To be noted: JHH-DIPG-1 viability, CellTiter-Glo ATP luminescence.
Test [7] in a line: viability loss in pontine glioma line – cell-based, SU-DIPG-IV, MIPE4.0, CellTiter-Glo, qHTS, dose response (AID 1347063; cut-off not given, nearly all actives have AC50 up to about 30 µM;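 also: compound exposure lasted 48 hours before the viability readout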). Conditions: CellTiter-Glo ATP luminescence.
Test [8] can be described thus: viability loss in pontine glioma line – cell-based, SU-DIPG-XIII, MIPE5.0, CellTiter-Glo, qHTS, dose response (AID 1347064; cut-off not given, nearly all actives have AC50 up to about 23 µM). To be noted: CellTiter-Glo ATP luminescence.
The nature of test [9]: growth inhibition of DIPG cells – cell-based, MIPE4.0 library, CellTiter-Glo luminescence, qHTS (AID 1347066; cut-off not given, nearly all actives have AC50 up to about 30 µM;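 also: cells exposed to compound for 48 hours before readout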). Conditions: SU-DIPG-VI viability, CellTiter-Glo ATP luminescence.
Test [10] is described as follows: JHH-DIPG-1 glioma cell viability, MIPE5.0 library, CellTiter-Glo luminescence, qHTS (AID 1347067; cut-off not given, nearly all actives have AC50 up to about 26 µM;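 also: cells exposed to compound for 48 hours before readout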). Conditions: JHH-DIPG-1 glioma viability, CellTiter-Glo ATP luminescence.
Test [11] is described as follows: growth inhibition of DIPG cells – cell-based, MIPE5.0 library, qHTS (AID 1347068; cut-off not given, nearly all actives have IC50 up to about 30 µM). Conditions: SU-DIPG-XXV viability.
A short description of test [12]: viability loss with induced miR-34 in A549 – imaging, A549 dox-inducible miR-34, nuclei and caspase counts, primary screen (AID 1347080;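 active = compounds whose cell count with miR-34 switched on is under 0.7 times the count with it off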). Conditions: A549 miR-34 inducible, Hoechst nuclei count, 48 h.
Test [13] in a line: MELAS cybrid and Rieske KO viability enhancers – cell-based, MELAS cybrids, Rieske KO mouse fibroblasts, CellTiter-Glo, primary screen (AID 1508586;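 active = mean z-score across replicates of 1.96 or higher in either the MELAS or the Rieske mutant cell line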;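 also: z relative to plate mean and SD of compound and empty wells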). Conditions: low glucose.
Test [14] deals with NAD(+) hydrolase SARM1 (Homo sapiens) (UniProt Q6SZW1). In words: blocking NAD cleavage by SARM1 SAM-TIR – cell lysate, NAD-Glo luminescence (AID 1508614;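 active = compound whose remaining NAD level is above about 45 nM, limit read from the data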;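 also: higher remaining NAD means stronger inhibition of SARM1 NADase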). Conditions: SAM-TIR HEK293T lysate NADase, at 1 µM, stronger effect = higher value.
The target of test [15] is Mitogen-activated protein kinase 7 (Homo sapiens) (UniProt Q13164). The experiment in a line: Gal4-ERK5 driven luciferase induction – cell-based, HTS, primary screen (AID 1508626;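 active = luciferase signal above three times the same-plate solvent-only control wells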;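 also: luciferase driven by Gal4-ERK5 fusion binding five Gal4 sites before minimal TATA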). Conditions: HeLa Gal4-ERK5 transactivation, 18 h, at 5 µM, stronger effect = higher value.
The nature of test [16]: compounds altering circadian rhythm period length – cell-based, LOPAC library, luminescence reporter (AID 2774).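 Also: values are relative to mean of DMSO wells on each plate.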 To be noted: circadian reporter cells, at 7 µM, actives lie on both sides.
In test [17] the test system is Hepatitis C virus NS3 helicase. In words: blockers of NS3h binding to ssDNA – biochemical, fluorescence polarization, LOPAC1280 library, primary screen (AID 687035; in the data active = inhibition above about 37%). To be noted: Purified HCV NS3 helicase, Cy5-dT15 ssDNA binding fluorescence polarization; stronger effect = higher value; concentration not given here.
Test [18] is described as follows: compounds altering Cy5-DNA-NS3h complex signal – biochemical, LOPAC1280, artefact control for HCV NS3 helicase inhibitor project (AID 687037). Conditions: Cy5-DNA-NS3h complex fluorescence interference counterscreen.
The subject of test [19] is Aerobactin synthetase IucA (Klebsiella pneumoniae). The experiment in a line: inhibition of K. pneumoniae IucA enzyme – biochemical, Tocris library, absorbance (AID 1345561).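 Also: 100% = enzyme without compound and 0% = no enzyme.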 To be noted: purified IucA enzyme assay, absorbance (OD) read-out; stronger effect = lower value;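 tested at 8 µM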.
A short description of test [20]: blockers of cellular phospholipid synthesis – cell-based, LOPAC library, screen 4, primary screen (AID 1347384). Conditions: animal cells, phospholipid biosynthesis inhibition screen; at 10 µM.
Test [21] is described as follows: galactose survival enhancers in mitochondrial complex I cybrids – cell-based, galactose medium, ATP luminescence, primary screen (AID 1645843;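 active = z-score of at least 1.8 in each of two replicates, scored against plate mean and spread of sample wells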;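 also: positive z means more ATP and so rescue of galactose-driven cybrid death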). To be noted: complex I mutant cybrid cells, 72 h, stronger effect = higher value.
The target in test [22] is ATP-dependent translocase ABCB1 (Homo sapiens) (UniProt P08183). The experiment in a line: P-glycoprotein substrate transport blockade – cell-based (AID 377; in the data active = fluorescence slope change above about 50%). Conditions: MDR1-expressing cells, fluorescent substrate accumulation slope; stronger effect = higher value; concentration not given here.
A short description of test [23]: signal quenchers or enhancers, Cy5 substrate/SSB – biochemical, NIH Clinical Collection, E. coli SSB, artefact control for HCV NS3 helicase inhibitor project (AID 743268). Conditions: Cy5-oligo bound E. coli SSB, fluorescence interference.
The test system of test [24] is Hepatitis C virus NS3 helicase. The experiment in a line: blockers of NS3h binding to DNA – biochemical, fluorescence polarization, NIH Clinical Collection, primary screen (AID 743270). To be noted: NS3 helicase binding to Cy5-dT15 DNA, stronger effect = higher value, concentration not given here.
Test [25] has as its target Single-stranded DNA-binding protein (Escherichia coli (strain K12)) (UniProt P0AGE0). In words: SSB-ssDNA binding inhibitors – biochemical, fluorescence polarization, NIH Clinical Collection, counter-screen for HCV NS3 helicase inhibitor project (AID 743271; in the data active = inhibition above about 28%). To be noted: E. coli SSB-DNA binding, stronger effect = higher value, concentration not given here.
The nature of test [26]: compounds distorting NS3 helicase fluorescence signal – biochemical, NIH Clinical Collection, artefact control for HCV NS3 helicase inhibitor project (AID 743272).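 Also: HCV NS3 helicase with a Cy5 labelled single stranded DNA probe.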 To be noted: fluorescence interference counterscreen, HCV NS3 helicase assay; stronger effect = lower value.
Test [27] is described as follows: blockers of polyQ-driven CASP3 activation – cell-based (AID 1583). Conditions: polyglutamine-induced caspase-3 activation, cell assay; stronger effect = higher value;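 tested at 10 µM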.
Test [28] in a line: yeast 75Q aggregation reduction – 75Q-TubU reporter (AID 1593). To be noted: Yeast 75Q polyglutamine aggregation reporter.
Test [29] in a line: restoration of touch response, mutant HTT neurons – whole organism, C. elegans mechanosensory neurons, N-terminal huntingtin (AID 1599). Conditions: C. elegans polyQ-huntingtin mechanosensory neurons, stronger effect = higher value.
The nature of test [30]: blockers of cytochrome c efflux from mitochondria – biochemical, purified mitochondria (AID 1603).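 Also: mouse liver mitochondria challenged with calcium chloride; signal normalized to the plate average as 100%.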 Conditions: stronger effect = lower value.
Test [31] in a line: polyglutamine aggregate formation blockers (AID 1604). To be noted: polyglutamine-induced protein aggregation inhibition assay; stronger effect = higher value; tested at 2.5 µM.
Test [32] in a line: glutamate transport activators, MN-1 cells, MN-1 cell line (AID 1612).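 Also: tested at 1 µM final; 0% = mean of DMSO vehicle wells on each plate; positive means more glutamate uptake than control and negative means less.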 Conditions: MN-1 motor neuron cells, stronger effect = higher value.
Test [33] can be described thus: GFP-Q80 aggregate reduction, neuronal-like cells, cell-based, NGF-treated PC12, GFPQ80 (AID 1614).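 Also: lower means fewer inclusions and 0 means no inclusions at all.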 Conditions: PC12 NGF-treated GFP-polyQ80 inclusion reduction.
Test [34] can be described thus: 75Q-TubH aggregate inhibition, S. cerevisiae, yeast (AID 1616). Conditions: S. cerevisiae 75Q-TubH polyglutamine aggregation suppression; stronger effect = higher value.
Setting [35] is: stronger effect = lower value, cell number ratio, induced over uninduced.
Setting [36] is: measured here: relative caspase fold change +Dox/-Dox.
Setting [37] is: measured here: total cells with miR-34 induction, stronger effect = lower value.
Where [38] appears, read: measured here: total cells without miR-34 induction.
Where [39] appears, read: MELAS cybrid survival, CellTiter-Glo 48 h, stronger effect = higher value.
[40] abbreviates: Rieske KO mouse fibroblast survival, CellTiter-Glo 72 h.

Where “and” joins values, the source holds several entries; their conditions need not be identical. Equal entries are not always repeated. Results filed as inconclusive are left out. For part of these data: Entries with a potency or affinity are not part of this list. Calls of active or inactive are those of the source. Unless noted, no rule for the calls is given here.

Sequence of 6-phosphogluconate dehydrogenase, decarboxylating (Homo sapiens) (P52209 whole entry, looked up): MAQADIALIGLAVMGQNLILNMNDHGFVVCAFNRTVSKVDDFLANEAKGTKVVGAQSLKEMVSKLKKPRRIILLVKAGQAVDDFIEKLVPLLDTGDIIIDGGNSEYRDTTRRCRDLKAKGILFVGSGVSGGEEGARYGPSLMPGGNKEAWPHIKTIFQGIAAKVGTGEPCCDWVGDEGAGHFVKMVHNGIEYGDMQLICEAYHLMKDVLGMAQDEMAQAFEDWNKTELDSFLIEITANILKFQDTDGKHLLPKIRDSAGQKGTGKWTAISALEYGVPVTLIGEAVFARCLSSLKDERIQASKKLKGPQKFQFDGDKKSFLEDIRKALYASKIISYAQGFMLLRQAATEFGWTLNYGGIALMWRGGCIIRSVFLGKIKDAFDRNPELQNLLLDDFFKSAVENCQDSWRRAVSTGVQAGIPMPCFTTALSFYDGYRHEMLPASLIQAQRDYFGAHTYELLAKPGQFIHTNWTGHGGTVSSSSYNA
Sequence of NAD(+) hydrolase SARM1 (Homo sapiens) (Q6SZW1 whole entry, looked up, the tested form may be a part): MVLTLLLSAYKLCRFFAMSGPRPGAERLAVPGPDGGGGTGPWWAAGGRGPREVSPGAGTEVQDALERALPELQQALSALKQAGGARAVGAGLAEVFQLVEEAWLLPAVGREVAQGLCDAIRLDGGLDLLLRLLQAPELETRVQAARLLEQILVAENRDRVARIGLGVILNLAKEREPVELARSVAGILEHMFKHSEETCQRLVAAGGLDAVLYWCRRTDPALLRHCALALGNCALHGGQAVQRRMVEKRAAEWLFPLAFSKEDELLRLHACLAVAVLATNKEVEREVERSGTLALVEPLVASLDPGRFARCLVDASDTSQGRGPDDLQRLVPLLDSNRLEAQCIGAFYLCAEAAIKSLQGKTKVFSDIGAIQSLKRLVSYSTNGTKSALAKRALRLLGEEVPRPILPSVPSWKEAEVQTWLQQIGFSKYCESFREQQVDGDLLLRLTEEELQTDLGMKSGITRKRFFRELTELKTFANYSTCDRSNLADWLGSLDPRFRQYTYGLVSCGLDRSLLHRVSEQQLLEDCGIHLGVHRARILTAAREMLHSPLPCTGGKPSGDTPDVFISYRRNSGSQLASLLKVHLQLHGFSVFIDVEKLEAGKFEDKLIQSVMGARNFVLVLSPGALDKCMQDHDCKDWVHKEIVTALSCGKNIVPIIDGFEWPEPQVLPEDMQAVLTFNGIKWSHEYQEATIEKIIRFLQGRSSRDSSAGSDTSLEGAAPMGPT
Sequence of Mitogen-activated protein kinase 7 (Homo sapiens) (Q13164 whole entry, looked up, the tested form may be a part): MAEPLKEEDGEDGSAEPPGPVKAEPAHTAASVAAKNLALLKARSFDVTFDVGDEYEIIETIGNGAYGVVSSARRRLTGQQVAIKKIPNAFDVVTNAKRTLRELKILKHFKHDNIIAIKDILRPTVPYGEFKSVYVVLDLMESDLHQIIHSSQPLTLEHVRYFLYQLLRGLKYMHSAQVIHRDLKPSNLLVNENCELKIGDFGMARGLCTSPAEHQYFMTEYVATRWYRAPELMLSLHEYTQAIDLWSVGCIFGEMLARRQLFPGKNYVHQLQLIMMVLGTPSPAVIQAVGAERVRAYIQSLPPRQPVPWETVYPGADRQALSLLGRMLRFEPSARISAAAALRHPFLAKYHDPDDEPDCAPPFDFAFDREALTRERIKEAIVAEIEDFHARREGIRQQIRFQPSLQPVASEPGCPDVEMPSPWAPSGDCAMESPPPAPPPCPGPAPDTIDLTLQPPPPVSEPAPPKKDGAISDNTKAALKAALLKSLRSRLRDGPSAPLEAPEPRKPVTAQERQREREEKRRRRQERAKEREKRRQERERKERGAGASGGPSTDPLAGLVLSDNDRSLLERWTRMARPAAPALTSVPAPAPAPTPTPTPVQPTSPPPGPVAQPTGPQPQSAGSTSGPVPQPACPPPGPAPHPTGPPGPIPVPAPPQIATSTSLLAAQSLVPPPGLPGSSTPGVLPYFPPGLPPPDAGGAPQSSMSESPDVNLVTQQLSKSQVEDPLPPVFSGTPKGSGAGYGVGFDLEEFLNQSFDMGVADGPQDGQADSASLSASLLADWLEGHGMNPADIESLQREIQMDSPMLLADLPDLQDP
Sequence of ATP-dependent translocase ABCB1 (Homo sapiens) (P08183 whole entry, looked up): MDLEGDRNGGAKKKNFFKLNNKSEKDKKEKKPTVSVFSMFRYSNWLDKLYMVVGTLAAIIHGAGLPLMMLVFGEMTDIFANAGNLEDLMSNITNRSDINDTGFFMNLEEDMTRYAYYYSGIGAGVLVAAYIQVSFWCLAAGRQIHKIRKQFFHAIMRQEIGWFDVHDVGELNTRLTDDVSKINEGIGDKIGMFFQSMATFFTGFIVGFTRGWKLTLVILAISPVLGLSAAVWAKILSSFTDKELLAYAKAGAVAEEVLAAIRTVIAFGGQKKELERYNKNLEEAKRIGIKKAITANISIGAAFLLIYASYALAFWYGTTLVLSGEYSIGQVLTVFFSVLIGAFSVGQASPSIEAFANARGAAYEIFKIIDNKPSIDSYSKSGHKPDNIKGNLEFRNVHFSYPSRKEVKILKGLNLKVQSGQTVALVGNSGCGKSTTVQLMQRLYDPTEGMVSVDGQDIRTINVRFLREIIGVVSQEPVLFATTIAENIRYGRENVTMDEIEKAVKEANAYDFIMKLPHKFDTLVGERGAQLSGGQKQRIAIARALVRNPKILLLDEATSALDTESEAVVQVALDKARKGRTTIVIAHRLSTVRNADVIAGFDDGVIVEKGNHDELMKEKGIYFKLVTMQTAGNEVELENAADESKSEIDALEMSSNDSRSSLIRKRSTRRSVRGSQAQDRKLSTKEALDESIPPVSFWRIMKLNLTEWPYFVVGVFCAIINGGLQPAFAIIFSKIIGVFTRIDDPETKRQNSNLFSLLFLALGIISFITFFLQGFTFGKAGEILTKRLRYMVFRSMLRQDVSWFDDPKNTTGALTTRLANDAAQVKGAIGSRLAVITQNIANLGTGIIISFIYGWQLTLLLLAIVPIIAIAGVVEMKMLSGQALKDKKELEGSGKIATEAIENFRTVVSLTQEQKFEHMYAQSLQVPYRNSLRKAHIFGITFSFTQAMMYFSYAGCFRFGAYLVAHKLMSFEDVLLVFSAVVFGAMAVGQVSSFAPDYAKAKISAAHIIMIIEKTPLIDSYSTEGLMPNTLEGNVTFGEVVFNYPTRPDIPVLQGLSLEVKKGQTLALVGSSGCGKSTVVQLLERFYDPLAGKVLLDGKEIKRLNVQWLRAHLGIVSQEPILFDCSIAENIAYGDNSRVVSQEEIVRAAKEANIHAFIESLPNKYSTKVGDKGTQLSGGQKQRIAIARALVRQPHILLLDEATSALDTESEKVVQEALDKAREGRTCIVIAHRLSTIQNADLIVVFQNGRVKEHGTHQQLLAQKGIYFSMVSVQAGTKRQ

`C[C@H](CCC(=O)O)[C@H]1CC[C@H]2[C@@H]3[C@H](O)C[C@@H]4C[C@H](O)CC[C@]4(C)[C@H]3CC[C@]12C`: in [1], the survival is 11.7 (inactive). Besides, in test [2], the parasite load remaining is 42% (inactive) and 91.9% (inactive). In addition, the viability in test [2] was 46.4% and 85.3%. For the same molecule, the inhibition in test [3] is -1.04% (inactive). Besides, the call in test [4], in [5], in test [6], in test [7], in [8] and in test [9] was inactive. For the same molecule, the molecule was called inactive in test [10] and in [11]. In addition, the figures for the fold change in test [12] (setting [35]) and in test [12] (setting [36]) were 0.917 (inactive) and 1.03, respectively. Further, the values for the cell count in test [12] (setting [37]) and in test [12] (setting [38]) were 9290 and 10100, respectively. The z-score is 0.377 (inactive) in test [13] (setting [39]) and -0.0721 in test [13] (setting [40]). Further, in [14], the remaining NAD is 10 nM (inactive). Moreover, in test [15], the luciferase signal is 112 AU (inactive).

`COc1cccc(OC)c1OCCNCC1COc2ccccc2O1` (configuration not stated): in [16], the period change is 0.335 h (inactive). The values for the inhibition in [17] and in test [3] were -1% (inactive) and 18.8% (inactive), respectively. For the same molecule, the fluorescence ratio (interference) in [18] was 1 (inactive). The remaining activity in [19] is 108% (inactive). Moreover, the fold change in test [12] (setting [35]) is 0.967 (inactive) and 0.92 (inactive); in [12] (setting [36]) it was 1.13 and 0.877. Also, the cell count in test [12] (setting [37]) is 8030 and 7680; in [12] (setting [38]), 8310 and 8340. Also, the call in test [20] was inactive. In test [21], the z-score was -0.59 (inactive) and -0.815 (inactive).

In the case of `CC(=O)[C@H]1CC[C@H]2[C@@H]3CCC4=CC(=O)CC[C@]4(C)[C@H]3CC[C@]12C`, the fluorescence slope change in [22] is 82.5% (active). The period change in test [16] was 0.25 h (inactive). The survival in test [1] is 8.58 (inactive). In addition, the inhibition in test [17] is -4% (inactive); in [24] it was -6.73% (inactive); in test [25], 1.44% (inactive); in test [3], 14.1% (inactive). The fluorescence ratio (interference) in test [18] was 0.9 (inactive). Moreover, the fluorescence ratio in [23] was 0.96 (inactive); in [26] it was 0.92 (inactive). Moreover, the concentration at half-maximal activity (AC50) in test [5] was 1870 nM (active). For the same molecule, the molecule was classed as inactive in test [6] and in test [20]. Besides, the fold change in test [12] (setting [35]) is 1.08 (inactive) and 0.812 (inactive) and 0.853 (inactive); in [12] (setting [36]), 0.82 and 1.33 and 1.49. For the same molecule, the cell count in test [12] (setting [37]) is 8120 and 7150 and 6560; in test [12] (setting [38]) it was 7520 and 8800 and 7700. Besides, the z-score in [13] (setting [39]) was -0.398 (inactive) and 0.245 (inactive); in [13] (setting [40]) it was -0.301 and 1.24; in [21], -0.485 (inactive) and -1.04 (inactive). For the same molecule, the remaining NAD in test [14] is 10 nM (inactive). Also, the luciferase signal in [15] is 28 AU (inactive).

Turning to `CCCn1c(=O)c2[nH]c(C3CCCC3)nc2n(CCC)c1=O`, the inhibition in test [27] is 8.56%; in test [17] it was 0% (inactive); in test [3], 11.4% (inactive). In test [28], this molecule gave a score of 1.24. Besides, the rescue above control in test [29] is 18.1. In test [30], the cytochrome c release ratio amounted to 0.92. Also, in test [31], the inhibition of aggregation amounted to 1.59%. Moreover, the glutamate uptake change in test [32] is -12.9%. The inclusion score in test [33] amounted to 2. In test [34], the aggregation suppression score is 1.32. In test [16], the period change was -0.025 h (inactive). In addition, the fluorescence ratio (interference) in test [18] was 1 (inactive). Besides, in test [19], the remaining activity is 119% (inactive). The fold change in test [12] (setting [35]) was 1.02 (inactive) and 0.942 (inactive); in [12] (setting [36]) it was 1.07 and 0.717. Moreover, the cell count in test [12] (setting [37]) was 7850 and 7600; in test [12] (setting [38]), 7700 and 8070. In addition, in [20], the molecule was classed as inactive. Also, the z-score in [21] is 1.02 (inactive) and 0.16 (inactive).
